Consider 28 molecules from the supplement of paper PMC13380429.

Test [1] concerns Vero E6 infected with SARS-CoV-2. Briefly: morphology score (similarity to uninfected cells); higher = more like uninfected cells. The note with it: 24 h.
The test system is the same in test [2]. In words: SARS-CoV-2 infection rate relative to infected DMSO; higher = more infection, active = 60 or less. The note with it: 24 h.

SMILES strings stand for the structures.

The molecule `Cc1ccc(C23CNCC2C3)cc1` (stereo unspecified) [bicifadine] (10 µM) registered a morphology score in test [1] of 0.0287. Besides, the SARS-CoV-2 infection rate in test [2] was 107% (inactive).

Take `CCC[N+]12[C@H](O)[C@@H](CC)[C@@H]3C[C@H]1[C@@H]1N(C)c4ccccc4[C@]14C[C@H]2[C@@H]3[C@H]4O` [neo-gilurytmal] (10 µM): the morphology score in test [1] was -0.0363. In addition, the SARS-CoV-2 infection rate in test [2] is 116% (inactive).

As to `CC(NC(C)(C)C)C(=O)c1cccc(Cl)c1` (stereo unspecified) [bupropion] (10 µM), the morphology score in test [1] came out at 0.00981. Also, the SARS-CoV-2 infection rate in test [2] was 96.5% (inactive).

Molecule `COc1ccc2[nH]c([S+]([O-])Cc3ncc(C)c(OC)c3C)nc2n1` (stereo unspecified) [tenatoprazole] (10 µM) yielded a morphology score in test [1] of 0.162. Also, the SARS-CoV-2 infection rate in test [2] is 105% (inactive).

Take `O=C(/C=C/c1cccc(F)c1)NC1CC1` [cinflumide] (10 µM): the morphology score in test [1] is -0.00378. For the same molecule, the SARS-CoV-2 infection rate in test [2] was 110% (inactive).

`C[C@@H]1CC[C@H]2C(C)(C)[C@H]3C[C@@]12CC[C@@]3(C)O` [cedrol] (10 µM) had a morphology score in test [1] of 0.0579. Also, in test [2], the SARS-CoV-2 infection rate was 95.5% (inactive).

In the case of `CC1(C)CC(=O)c2c(C(F)(F)F)nn(-c3ccc(C(N)=O)c(N[C@H]4CC[C@H](O)CC4)c3)c2C1` (10 µM), the morphology score in test [1] was determined as 0.196. Moreover, in test [2], the SARS-CoV-2 infection rate is 102% (inactive).

In test [1], `Cc1cc(C(=O)NOCCO)c(Nc2ccc(I)cc2F)n(C)c1=O` (10 µM) came in with a morphology score of -0.0952. In addition, in test [2], the SARS-CoV-2 infection rate was 107% (inactive).

Molecule `COc1cc2c(cc1C(F)(F)F)N(C(=O)Nc1cc(F)cc(-c3cccnc3)c1)CC2` (10 µM) registered a morphology score in test [1] of -0.0154. In addition, the SARS-CoV-2 infection rate in test [2] was 106% (inactive).

As for `CS(=O)(=O)CCNCc1nc(-c2ccc3ncnc(Nc4ccc(OCc5cccc(F)c5)c(Cl)c4)c3c2)cs1` (10 µM), the morphology score in test [1] is -0.294. In test [2], the SARS-CoV-2 infection rate is 116% (inactive).

In the case of `C[C@@H]1O[C@@H](O[C@H]2[C@H](Oc3cc(O)c4c(c3)O[C@H](c3ccc(O)cc3)CC4=O)O[C@H](CO)[C@@H](O)[C@@H]2O)[C@H](O)[C@H](O)[C@H]1O` [Naringin (Naringoside)] (10 µM), the morphology score in test [1] worked out at 0.254. The SARS-CoV-2 infection rate in test [2] was 106% (inactive).

Take `CCC(=O)O[C@@H]1CC(=O)O[C@H](C)C/C=C/C=C/[C@H](O)[C@H](C)C[C@H](CC=O)[C@H](O[C@@H]2O[C@H](C)[C@@H](O[C@H]3C[C@@](C)(O)[C@@H](OC(=O)CC)[C@H](C)O3)[C@H](N(C)C)[C@H]2O)[C@H]1OC` [midecamycin] (10 µM): in test [1], the morphology score turned out to be 0.2. Further, the SARS-CoV-2 infection rate in test [2] is 102% (inactive).

The molecule `O=c1[nH]c2cc(C(F)(F)F)c(N3CCOCC3)cc2n(CP(=O)(O)O)c1=O` (10 µM) had a morphology score in test [1] of 0.119. The SARS-CoV-2 infection rate in test [2] was 99% (inactive).

Take `CCCn1c(=O)c2[nH]cnc2n(-c2ccc(Cl)cc2)c1=O` [arofylline] (10 µM): the morphology score in test [1] came out at 0.178. In addition, the SARS-CoV-2 infection rate in test [2] was 108% (inactive).

The molecule `O=C(O)Cc1sc(-c2ccccc2)nc1-c1ccc(Cl)cc1` [fentiazac] (10 µM) showed a morphology score in test [1] of 0.0803. The SARS-CoV-2 infection rate in test [2] is 100% (inactive).

`COc1cc(N)c(Cl)cc1C(=O)NC1CCN(Cc2ccccc2)CC1` [clebopride] (10 µM): the morphology score in test [1] was -0.0118. Further, the SARS-CoV-2 infection rate in test [2] was 110% (inactive).

As for `Cc1noc(NS(=O)(=O)c2ccc(N)cc2)c1C` [sulfafurazole] (10 µM), the morphology score in test [1] turned out to be 0.1. Further, in test [2], the SARS-CoV-2 infection rate was 100% (inactive).

In test [1], `Cc1ccc(OCCSc2ncccn2)c(Br)c1` (10 µM) came in with a morphology score of 0.0756. The SARS-CoV-2 infection rate in test [2] is 104% (inactive).

In test [1], `S=C(S)N1CCCC1` [pyrrolidine-dithiocarbamate] (0.833333 µM) displayed a morphology score of 0.106. Also, in test [2], the SARS-CoV-2 infection rate is 98% (inactive).

Consider `CN1CCN(c2ccc3ccccc3n2)CC1` [N-methylquipazine] (10 µM), for which, in test [1], the morphology score was 0.139. The SARS-CoV-2 infection rate in test [2] is 100% (inactive).

For `Cn1cc(-c2cnc3ccc4ccc(CS(=O)(=O)NCc5ccccn5)cc4c(=O)c3c2)cn1` (10 µM), the morphology score in test [1] was found to be 0.0342. Also, in test [2], the SARS-CoV-2 infection rate was 106% (inactive).

`c1ccc2c(c1)[I+]c1ccccc1-2` [diphenyleneiodonium] (0.833333 µM) returned a morphology score in test [1] of 0.143. For the same molecule, in test [2], the SARS-CoV-2 infection rate was 108% (inactive).

As for `O=C(O)CCC(=O)C(=O)O` [2-oxoglutaric-acid] (10 µM), the morphology score in test [1] was -0.135. In addition, the SARS-CoV-2 infection rate in test [2] was 110% (inactive).

Molecule `CC1C(=O)OC2C(O)C34C5CC(C(C)(C)C)C36C(OC(=O)C6O)OC4(C(=O)O5)C12O` (stereo unspecified) [ginkgolide-B] (10 µM) displayed a morphology score in test [1] of 0.264. Besides, the SARS-CoV-2 infection rate in test [2] was 93% (inactive).

`CCN1C(C)(C)CC(Oc2ccc(C(=O)Nc3ccc(NC(=O)Nc4cc(C(C)(C)C)on4)cc3)nc2)CC1(C)C` (10 µM) displayed a morphology score in test [1] of -0.0181. Besides, the SARS-CoV-2 infection rate in test [2] was 101% (inactive).

Molecule `CC(C)NC[C@@H](O)COc1ccccc1-n1cccc1` (racemic) [isamoltane] (10 µM) registered a morphology score in test [1] of -0.204. Further, the SARS-CoV-2 infection rate in test [2] was 114% (inactive).

For `CCn1c(-c2nonc2N)nc2c(C#CC(C)(C)O)ncc(OC[C@H]3CCCNC3)c21` (10 µM), the morphology score in test [1] was determined as 0.337. Besides, the SARS-CoV-2 infection rate in test [2] is 105% (inactive).

`Nc1nc2c(ncn2[C@@H]2O[C@H](CO)[C@@H](O)[C@H]2O)c(=O)[nH]1` [guanosine] (10 µM) gave a morphology score in test [1] of 0.0982. In addition, the SARS-CoV-2 infection rate in test [2] is 106% (inactive).
